Records with an inconclusive call do not appear. Entries that show only a call come without a potency. A number with no mark means an inactive call. Activity calls are given as the source filed them. The call rests on the fitted dose curve; in most records, active means well fitted cell-killing curve with a large enough effect in the repeat runs; inconclusive means weak or mixed curves; inactive means flat fitted curve, though single readings scatter.
Assay: qHTS RealTime-Glo MT Cell Viability Assay in HepG2 cells - 24 hour (AID 1224867); further: nearly all actives have a fitted effect of over 50% in size
Conditions: RealTime-Glo luminescence; series mostly up to 76.8 µM
Excerpt: U.S. Tox21 Program National Center for Advancing Translational Sciences [NCATS] NIH Chemical Genomics Center [NCGC] U.S. Environmental Protection Agency [EPA] National Institutes of Environmental Health Sciences [NIEHS] National Toxicology Program [NTP] U.S. Food and Drug Administration [FDA] Tox21 Assay Overview: Measure of cell viability is critical in the cell-base assay. Analysis of cell viability is necessary for the characterization of cell responses to cytotoxic drugs and environmental stress. A RealTime-Glo MT Cell Viability Assay to monitor cell viability in real time of continues cell culture during 40 hours of compound treatment was used to screen Tox21 10K library compounds in HepG2 cells. The RealTime-Glo MT Cell Viability Assay is a nonlytic, homogeneous, bioluminescent method to measure cell viability in real time using a simple, plate-based method. The assay involves adding NanoLuc luciferase and a cell-permeant prosubstrate to cells in culture. Viable cells reduce the proprietary prosubstrate to generate a substrate for NanoLuc luciferase. This substrate diffuses from cells into the surrounding culture medium, where it is rapidly used by the NanoLuc Enzyme to produce a luminescent signal. The signal correlates with the number of viable cells, making the assay well suited for cytotoxicity studies.
Tox21 Assay Protocol Summary: The mixture of HepG2 cell suspension and reagents were dispensed at 600cells/6 ul/well in 1536-well tissue culture treated black solid bottom plates using a Multidrop dispenser. After the assay plates were incubated at a 37 C/5% CO2 incubator for 5 hours, 23 nL of compounds dissolved in DMSO, positive and negative controls was transferred to the assay plate by a pintool work station. The plates were incubated at 37 C for 40 hours. The luminescence intensity were measured at 0h, 8h, 16h, 24h, 32h and 40h time points using ViewLux plate reader during compound treatment.

Compound | Potency | activity change, negative = cytotoxicity
Nc1c2c(nc3ccccc13)CCCC2O (stereo not given) | inactive | –
CN1N=C(C(N)=O)CCC1=O | inactive | –
CCOC(=O)CC(C)=O | inactive | –
NC(=O)c1ccc([N+](=O)[O-])cc1 | inactive | –
CCC(C)C1CCCCC1=O (stereo not given) | inactive | –
COC(=O)c1cc(C(=O)OC)cc(S(=O)(=O)O)c1 | inactive | –
CCC(=O)OC(C)c1ccccc1 (stereo not given) | inactive | –
Cc1c(O)cccc1O | inactive | –
OC[C@]1(O)OC[C@@H](O)[C@H](O)[C@@H]1O | inactive | –
CC/C=C\CCOC(C)=O | inactive | –
Cc1[nH]c(=O)c(C#N)cc1-c1ccc2nccn2c1 | inactive | –
OC1CCCCC1c1ccccc1 (stereo not given) | inactive | –
O=C(O)CCCl | inactive | –
COc1ccc(CCN(C)CCCC(C#N)(c2cc(OC)c(OC)c(OC)c2)C(C)C)cc1OC (stereo not given) | inactive | –
CCCCC/C=C\CCC=O | inactive | –
CC(=O)N(CC(O)CO)c1c(I)c(C(=O)NCCO)c(I)c(C(=O)NCC(O)CO)c1I (stereo not given) | inactive | –
COC(=O)c1c(Cl)c(Cl)c(C(=O)OC)c(Cl)c1Cl | inactive | –
CO/N=C(/C(=O)N[C@@H]1C(=O)N2C(C(=O)OCOC(=O)C(C)(C)C)=C(C)CS[C@H]12)c1csc(N)n1 | inactive | –
COc1nc(N)nc2c1ncn2[C@@H]1O[C@H](CO)[C@@H](O)[C@@H]1O | inactive | –
Cc1cccc(C)c1NC(=O)C(C)N (stereo not given) | inactive | –

Compound | Potency | activity change, negative = cytotoxicity
CCOC(=O)c1c(C)n(C)c2ccc(O)cc12 | inactive | –
Cc1c(NC(C)C)c(=O)n(-c2ccccc2)n1C | inactive | –
N[C@@H](C(=O)N[C@@H]1C(=O)N2C(C(=O)O)=C(Cl)CS[C@H]12)c1ccccc1 | – | 0.732% [at 6.97 µM]
COc1c(N2C[C@@H]3CCCN[C@@H]3C2)c(F)cc2c(=O)c(C(=O)O)cn(C3CC3)c12 | inactive | –
CC(C)NCCCC1(C(N)=O)c2ccccc2-c2ccccc21 | inactive | –
N=C(N)c1ccccc1 | inactive | –
CCn1nc(C(=O)O)c(=O)c2cc3c(cc21)OCO3 | inactive | –
CC(C(=O)O)c1ccc(CC2CCCC2=O)cc1 (stereo not given) | inactive | –
CC/C=C\CC/C=C/C(OCC)OCC | inactive | –
CN(C)CCCNCCCN(C)C | inactive | –
CCOC(C)(C)C | inactive | –
NCCc1cnc[nH]1 | inactive | –
CCC(C)S (stereo not given) | – | 1.23% [at 2.72 µM]
O=c1[nH]c(=O)n([C@H]2C[C@H](O)[C@@H](CO)O2)cc1I | inactive | –
c1ccc([C@H]2CN3CCSC3=N2)cc1 | inactive | –
Brc1c(NC2=NCCN2)ccc2nccnc12 | inactive | –
CCCCCCOC(=O)CCCCC(=O)OCCCCCC | inactive | –
CC(=O)OCC(CCn1cnc2cnc(N)nc21)COC(C)=O | inactive | –
O=C1CCCC(=O)C1 | inactive | –
N=c1nc(N2CCCCC2)cc(N)n1O | inactive | –
